Data reported in PubChem BioAssay (EPA / NIEHS).
A structure can be active in one record and inactive in another. The source made the active and inactive calls. How the source made its calls: active means hit-call score of the fitted dose curve at least 0.9, where 1 is the maximum; inactive means score below 0.9.

Experiments:
[1] = biological target: Nuclear respiratory factor 1 (Homo sapiens) (UniProt Q16656); experiment: ATG_NRF1_CIS: Attagene CIS-FACTORIAL HepG2 Assay for human Nuclear Respiratory Factor 1 (NRF1) Orphan Gene (AID 2282987); conditions: HepG2 NRF1 cis-element reporter, Attagene multiplex; actives raise or lower the signal
Chain of Nuclear respiratory factor 1 (Homo sapiens) (Q16656 whole entry, looked up, the tested form may be a part): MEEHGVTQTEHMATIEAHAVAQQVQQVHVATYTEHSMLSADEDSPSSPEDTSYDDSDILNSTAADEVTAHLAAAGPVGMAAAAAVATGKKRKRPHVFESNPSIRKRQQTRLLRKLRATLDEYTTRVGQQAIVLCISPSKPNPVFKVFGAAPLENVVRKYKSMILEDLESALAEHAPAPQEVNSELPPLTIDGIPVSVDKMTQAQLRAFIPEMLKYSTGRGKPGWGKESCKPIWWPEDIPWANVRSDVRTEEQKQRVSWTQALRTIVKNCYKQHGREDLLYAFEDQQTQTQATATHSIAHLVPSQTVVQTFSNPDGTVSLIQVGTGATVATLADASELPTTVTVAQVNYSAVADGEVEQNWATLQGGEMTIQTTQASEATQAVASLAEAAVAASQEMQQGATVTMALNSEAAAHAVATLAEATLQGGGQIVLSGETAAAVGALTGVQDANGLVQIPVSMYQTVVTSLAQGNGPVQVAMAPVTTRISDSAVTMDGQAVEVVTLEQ
Outline: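 Fluorescence intensity of labelled reporter cDNA fragments, resolved by capillary electrophoresis, served as readout for NRF1 cis-element activity. Transiently transfected HepG2 cells were dosed for 24 hours; activity in either direction was fitted against DMSO negative control.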

[2] = ATG_NFI_CIS: Attagene CIS-FACTORIAL HepG2 Assay for human Nuclear Factor I (NFI) (AID 2282989); conditions: HepG2 cis-regulatory reporter, NFI response element transcription; actives raise or lower the signal
Outline: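 Transient MRTU transfection of HepG2 → 24 h chemical dosing → total RNA, oligo(dT) RT → PCR, 6-FAM primer extension, HpaI cut → capillary electrophoresis. Endpoint fitted bidirectionally relative to DMSO.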

[3] = biological target: Myc proto-oncogene protein (Homo sapiens) (UniProt P01106); experiment: ATG_Myc_CIS: Attagene CIS-FACTORIAL HepG2 Assay for human Myelocytomatosis (Myc) Proto-Oncogene Transcription Factor (AID 2282990); conditions: HepG2, Attagene cis-reporter transcription factor activity; actives raise or lower the signal
Chain of Myc proto-oncogene protein (Homo sapiens) (P01106 whole entry, looked up): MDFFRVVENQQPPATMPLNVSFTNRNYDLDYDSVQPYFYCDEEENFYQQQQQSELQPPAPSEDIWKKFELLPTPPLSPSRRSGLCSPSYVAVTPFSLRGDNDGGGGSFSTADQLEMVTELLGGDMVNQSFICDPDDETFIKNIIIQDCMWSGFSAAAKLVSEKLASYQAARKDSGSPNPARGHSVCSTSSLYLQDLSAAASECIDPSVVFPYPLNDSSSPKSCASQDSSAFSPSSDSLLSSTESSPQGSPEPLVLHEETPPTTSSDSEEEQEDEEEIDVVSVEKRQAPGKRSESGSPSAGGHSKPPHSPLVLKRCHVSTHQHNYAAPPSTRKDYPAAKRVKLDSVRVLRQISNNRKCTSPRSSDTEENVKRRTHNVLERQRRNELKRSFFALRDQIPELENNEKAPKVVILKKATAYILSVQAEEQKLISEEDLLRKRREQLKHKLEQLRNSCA
Outline: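 Transiently transfected HepG2 cells bearing cis-promoter reporter units for endogenous transcription factors; 24 h exposure. Reporter mRNA measured by RT-PCR, 6-FAM primer extension, HpaI cut and capillary electrophoresis; bidirectional fit relative to DMSO.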

[4] = ATG_NRF2_ARE_CIS: Attagene CIS-FACTORIAL HepG2 Assay for human Nuclear Factor Erythroid 2 Related Factor 2 (NFR2) response to Antioxidant Response Elements (ARE) (AID 2282992); conditions: HepG2 Attagene ARE/NRF2 reporter, transcription factor activity; actives raise or lower the signal;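 on AC50: reporter mRNA level measured by RT-PCR and capillary electrophoresis fluorescence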
Outline: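 Readout: reporter mRNA quantified by RT-PCR plus FAM-labelled primer extension, HpaI digestion and capillary electrophoresis, 24 h after dosing transfected HepG2 cells. Gain or loss of signal is fitted bidirectionally against DMSO baseline.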

[5] = ATG_Oct_MLP_CIS: Attagene CIS-FACTORIAL HepG2 Assay for human Octamer-Binding Transcription Factor (Oct) (AID 2282993); conditions: HepG2 Attagene cis-factorial Oct reporter, mRNA; actives raise or lower the signal
Outline: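 Transient MRTU transfection of HepG2 → 24 h compound treatment → RNA isolation, reverse transcription, PCR → 6-FAM primer extension, HpaI digest → capillary electrophoresis. Activity fitted both directions against DMSO.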

[6] = biological target: Cellular tumor antigen p53 (Homo sapiens) (UniProt P04637); experiment: ATG_p53_CIS: Attagene CIS-FACTORIAL HepG2 Assay for human p53 Transcription Factor (AID 2282994); conditions: HepG2 p53 cis-element reporter, Attagene mRNA; actives raise or lower the signal
Chain of Cellular tumor antigen p53 (Homo sapiens) (P04637 whole entry, looked up): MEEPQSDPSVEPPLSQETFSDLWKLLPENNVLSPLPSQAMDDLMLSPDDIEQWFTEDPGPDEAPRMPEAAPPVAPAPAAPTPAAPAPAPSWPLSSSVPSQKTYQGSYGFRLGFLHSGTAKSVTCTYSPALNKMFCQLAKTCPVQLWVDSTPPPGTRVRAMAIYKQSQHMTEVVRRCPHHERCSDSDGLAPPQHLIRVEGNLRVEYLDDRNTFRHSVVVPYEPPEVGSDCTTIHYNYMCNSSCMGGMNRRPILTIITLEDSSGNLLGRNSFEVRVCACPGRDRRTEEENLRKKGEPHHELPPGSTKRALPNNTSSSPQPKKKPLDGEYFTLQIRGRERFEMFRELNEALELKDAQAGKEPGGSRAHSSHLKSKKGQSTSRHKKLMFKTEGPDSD
Outline: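 Read-out: reporter mRNA by RT-PCR plus capillary electrophoresis with fluorescence detection. Human HepG2 liver cells carried transfected multi-reporter cis-element constructs, dosed 24 h. Gain or loss of signal fitted bidirectionally against DMSO control.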

[7] = ATG_NF_kB_CIS: Attagene CIS-FACTORIAL HepG2 Assay for human Nuclear Factor Kappa B (NF-kB) (AID 2282991); conditions: HepG2 Attagene cis-factorial NF-kB reporter mRNA; actives raise or lower the signal
Outline: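 Endogenous transcription factor activity in HepG2 was captured via cis-regulated reporter constructs; after 24 h dosing, reporter mRNA was reverse-transcribed, amplified, fluorescently labelled and sized by capillary electrophoresis, with activity fitted bidirectionally relative to DMSO.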

[8] = BSK_3C_TissueFactor: BioMAP Diversity Plus: 3C Assay for Tissue Factor Biomarker Activity (AID 2282997); conditions: BioMAP 3C HUVEC, tissue factor biomarker readout; actives raise or lower the signal
Outline: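 Cells used were primary human umbilical vein endothelial cells. They were dosed with chemical, and after 24 h Tissue Factor was quantified by ELISA. Curves were fitted bidirectionally with DMSO as baseline.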

[9] = BSK_3C_VCAM1: BioMAP Diversity Plus: 3C Assay for Vascular cell adhesion molecule 1 (VCAM1) Biomarker Activity (AID 2282999); conditions: BioMAP 3C HUVEC, VCAM1 ELISA, cytokine-stimulated; actives raise or lower the signal
Outline: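 HUVEC primary cells, 24 h compound exposure; VCAM-1 by ELISA; gain/loss of signal fitted bidirectionally vs DMSO baseline.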

SMILES: CC(C)c1cc(C(C)C)cc(C(C)C)c1
- AC50 [1]: 174 µM (active)
- AC50 [2]: 151 µM (active)
- AC50 [3]: 161 µM (active)
- AC50 [4]: 66.3 µM (active)
- outcome [5]: inactive
- outcome [6]: inactive

SMILES: C=C(C)C1CC=C(C)CC1 (configuration not stated)
- outcome [1]: inactive
- outcome [2]: inactive
- outcome [3]: inactive
- outcome [4]: inactive
- outcome [5]: inactive
- outcome [6]: inactive

SMILES: COc1nccnc1CC(C)C
- outcome [1]: inactive
- outcome [2]: inactive
- outcome [3]: inactive
- outcome [4]: inactive
- outcome [5]: inactive

SMILES: CCc1cccc(CC)c1
- outcome [1]: inactive
- outcome [2]: inactive
- outcome [3]: inactive
- outcome [4]: inactive
- outcome [5]: inactive
- outcome [6]: inactive

SMILES: CC1=CP(=O)(c2ccccc2)CC1 (configuration not stated)
- outcome [1]: inactive
- outcome [2]: inactive
- outcome [3]: inactive
- outcome [4]: inactive
- outcome [5]: inactive
- outcome [6]: inactive

SMILES: CCCCC/C=C\C/C=C\CCCCCCCC(=O)O
- outcome [1]: inactive
- AC50 [2]: 163 µM (active)
- outcome [3]: inactive
- AC50 [4]: 51.6 µM (active)
- outcome [5]: inactive
- outcome [6]: inactive

SMILES: CC12CCC(CC1)C(C)(C)O2
- outcome [1]: inactive
- outcome [2]: inactive
- outcome [3]: inactive
- outcome [4]: inactive
- outcome [5]: inactive
- outcome [6]: inactive

SMILES: C1CNCCN1
- outcome [1]: inactive
- outcome [2]: inactive
- outcome [3]: inactive
- outcome [7]: inactive
- outcome [5]: inactive
- outcome [8]: inactive
- outcome [9]: inactive

SMILES: C[Si](C)(C)N[Si](C)(C)C
- outcome [1]: inactive
- outcome [2]: inactive
- outcome [3]: inactive
- outcome [4]: inactive
- outcome [5]: inactive
- outcome [6]: inactive

SMILES: CC1=CC(C)C(C=O)CC1 (configuration not stated)
- outcome [1]: inactive
- outcome [2]: inactive
- outcome [3]: inactive
- AC50 [4]: 14.1 µM (active)
- outcome [5]: inactive
- outcome [6]: inactive

SMILES: COC(=O)CC(C)CCC=C(C)C (configuration not stated)
- outcome [1]: inactive
- outcome [2]: inactive
- outcome [3]: inactive
- outcome [4]: inactive
- outcome [5]: inactive
- outcome [6]: inactive

SMILES: Nc1ccc(C(=O)O)cc1
- outcome [1]: inactive
- outcome [2]: inactive
- outcome [3]: inactive
- outcome [7]: inactive
- outcome [5]: inactive
- outcome [8]: inactive
- outcome [9]: inactive

SMILES: O=C(O)CCCC(=O)O
- outcome [1]: inactive
- outcome [2]: inactive
- outcome [3]: inactive
- outcome [4]: inactive
- outcome [5]: inactive
- outcome [6]: inactive

SMILES: CCCCC(=O)O
- outcome [1]: inactive
- outcome [2]: inactive
- outcome [3]: inactive
- outcome [4]: inactive
- outcome [5]: inactive
- outcome [6]: inactive

SMILES: C=C(C)C1CC=C(C)C(OC(C)=O)C1 (configuration not stated)
- outcome [1]: inactive
- outcome [2]: inactive
- outcome [3]: inactive
- outcome [4]: inactive
- outcome [5]: inactive
- outcome [6]: inactive

SMILES: C=C(C)[C@@H]1CC=C(C)CC1
- outcome [1]: inactive
- outcome [2]: inactive
- outcome [3]: inactive
- outcome [4]: inactive
- outcome [5]: inactive

SMILES: C=Cc1ccc(OC(C)=O)cc1
- outcome [1]: inactive
- outcome [2]: inactive
- outcome [3]: inactive
- AC50 [4]: 6.87 µM (active)
- AC50 [5]: 55.4 µM (active)
- outcome [6]: inactive

SMILES: CCCCCCCC(=O)OCC(COC(=O)CCCCCCC)OC(=O)CCCCCCC
- outcome [1]: inactive
- outcome [2]: inactive
- outcome [3]: inactive
- outcome [4]: inactive
- outcome [5]: inactive

SMILES: CC(=O)c1ccccc1O
- outcome [1]: inactive
- outcome [2]: inactive
- outcome [3]: inactive
- outcome [4]: inactive
- outcome [5]: inactive
- outcome [6]: inactive

SMILES: C[N+](C)(C)CCCNS(=O)(=O)C(F)(F)C(F)(F)C(F)(F)C(F)(F)C(F)(F)C(F)(F)C(F)(F)C(F)(F)F
- outcome [1]: inactive
- outcome [2]: inactive
- outcome [3]: inactive
- outcome [7]: inactive
- outcome [5]: inactive
- outcome [6]: inactive
- AC50 [8]: 41.3 µM (active)
- outcome [8]: inactive
- outcome [9]: inactive

SMILES: O=C(Oc1ccccc1)c1ccccc1O
- outcome [1]: inactive
- outcome [2]: inactive
- outcome [3]: inactive
- outcome [4]: inactive
- outcome [5]: inactive

SMILES: CCCC1CCCC(=O)O1 (configuration not stated)
- outcome [1]: inactive
- outcome [2]: inactive
- outcome [3]: inactive
- outcome [4]: inactive
- outcome [5]: inactive

SMILES: CCCCCCCCCCCCCCCCCCOS(=O)(=O)O
- AC50 [1]: 49.5 µM (active)
- AC50 [2]: 33.4 µM (active)
- outcome [3]: inactive
- AC50 [7]: 58.1 µM (active)
- outcome [5]: inactive
- AC50 [6]: 18.4 µM (active)

SMILES: CC1=CCC(C(C)C)C=C1 (configuration not stated)
- outcome [1]: inactive
- outcome [2]: inactive
- outcome [3]: inactive
- AC50 [4]: 25.3 µM (active)
- outcome [5]: inactive
- outcome [6]: inactive

SMILES: COc1cc(C)ccc1O
- outcome [1]: inactive
- outcome [2]: inactive
- outcome [3]: inactive
- AC50 [4]: 17.4 µM (active)
- outcome [5]: inactive
- outcome [6]: inactive

SMILES: CCCCCCCCCC[N+](C)(CCCCCCCCCC)CCC[Si](OC)(OC)OC
- outcome [1]: inactive
- outcome [2]: inactive
- AC50 [3]: 14.6 µM (active)
- AC50 [4]: 16 µM (active)
- outcome [5]: inactive

SMILES: O=S(=O)(O)c1ccc(Nc2nc(Nc3ccc(C=Cc4ccc(Nc5nc(Nc6ccc(S(=O)(=O)O)cc6)nc(N(CCO)CCO)n5)cc4S(=O)(=O)O)c(S(=O)(=O)O)c3)nc(N(CCO)CCO)n2)cc1
- outcome [1]: inactive
- outcome [2]: inactive
- outcome [3]: inactive
- outcome [4]: inactive
- outcome [5]: inactive
- outcome [6]: inactive

SMILES: C=CC(C)(O)CC/C=C(\C)CC (configuration not stated)
- outcome [1]: inactive
- outcome [2]: inactive
- outcome [3]: inactive
- outcome [4]: inactive
- outcome [5]: inactive
- outcome [6]: inactive

SMILES: CCCCOCCOCCOC(C)=O
- outcome [1]: inactive
- outcome [2]: inactive
- outcome [3]: inactive
- outcome [4]: inactive
- outcome [5]: inactive
- outcome [6]: inactive

SMILES: CC(CC=O)CC(C)(C)C (configuration not stated)
- outcome [1]: inactive
- outcome [2]: inactive
- outcome [3]: inactive
- outcome [4]: inactive
- outcome [5]: inactive
- outcome [6]: inactive

SMILES: CC1OC(=O)C(C)OC1=O (configuration not stated)
- outcome [1]: inactive
- outcome [2]: inactive
- outcome [3]: inactive
- outcome [4]: inactive
- outcome [5]: inactive
- outcome [6]: inactive

SMILES: C=CC(=O)NC(C)(C)C
- outcome [1]: inactive
- outcome [2]: inactive
- outcome [3]: inactive
- AC50 [4]: 28 µM (active)
- outcome [5]: inactive
- outcome [8]: inactive
- outcome [9]: inactive
